# Results: publication PMC7826789 (International Journal of Molecular Sciences, 2021)
# Tests used:
# Conditions in all cases: Compound Concentration (nM):1000
# [1] = system: T1, BIKE
# T1 construct: gene BMP2K
# [2] = system: BLK
# [3] = system: BMPR1A
# [4] = system: BMPR1B
# [5] = system: BMPR2
# [6] = system: BMX
# [7] = system: BRAF(V600E)
# [8] = system: BRAF
# [9] = system: T2, BRK
# T2 construct: gene PTK6
# [10] = system: BRSK1
# [11] = system: BRSK2
# [12] = system: BTK
# [13] = system: BUB1
# [14] = system: T3, CAMK1B
# T3 construct: gene PNCK
# [15] = system: CAMK1D
# [16] = system: CAMK1G
# [17] = system: CAMK1
# [18] = system: CAMK2A
# [19] = system: CAMK2B
# [20] = system: CAMK2D
# 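Further: KINOMEscan scanMAX binding as percent activity remaining versus control; lower means stronger binding.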
SMILES,Percent Control [1],Percent Control [2],Percent Control [3],Percent Control [4],Percent Control [5],Percent Control [6],Percent Control [7],Percent Control [8],Percent Control [9],Percent Control [10],Percent Control [11],Percent Control [12],Percent Control [13],Percent Control [14],Percent Control [15],Percent Control [16],Percent Control [17],Percent Control [18],Percent Control [19],Percent Control [20]
CC1=C(C(=O)Nc2ccc3[nH]ncc3c2)C(c2ccc3ccccc3c2)CC(=O)N1 (centres unmarked) [GSK270822A],100%,35%,100%,43%,75%,78%,80%,100%,80%,100%,73%,13%,60%,67%,97%,91%,83%,87%,87%,79%
COc1cc2ncnc(Nc3ccc4c(cnn4Cc4ccccc4)c3)c2cc1OC.Cl [GW282449A],100%,23%,92%,91%,100%,100%,100%,100%,75%,100%,100%,40%,100%,100%,100%,100%,100%,100%,100%,100%
CC1=C(C(=O)Nc2ccc3[nH]ncc3c2)C(c2ccc(Cl)c(Cl)c2)CC(=O)N1 (centres unmarked) [GSK299115A],100%,91%,100%,67%,69%,75%,82%,100%,70%,92%,98%,26%,73%,81%,90%,100%,87%,80%,88%,96%
COc1ccc2[nH]c3c4[nH]c5ccc(OC)cc5c4c4c(c3c2c1)C(=O)NC4=O [GW296115X],76%,71%,100%,56%,93%,99%,89%,86%,81%,10%,6.2%,74%,29%,78%,64%,76%,80%,70%,100%,64%
COc1cc(C)c(N(C)C(=O)CN(C)C)cc1Nc1nc(Nc2cccc(F)c2C(N)=O)c2cc[nH]c2n1 [GSK2219385],77%,100%,93%,95%,91%,92%,82%,72%,100%,100%,93%,100%,90%,85%,87%,95%,97%,89%,93%,82%
NS(=O)(=O)c1ccc(N/N=C2\C(=O)Nc3ccc(C(=O)NCc4ccncc4)cc32)cc1 [GW300657X],60%,99%,100%,78%,68%,100%,87%,97%,100%,100%,94%,89%,49%,70%,80%,88%,85%,66%,78%,81%
COc1cccc(-c2c[nH]c3c(N/N=C/c4ccncc4)ncnc23)c1 [GW814408X],38%,19%,31%,0.1%,99%,100%,26%,29%,100%,100%,92%,77%,50%,95%,100%,97%,100%,77%,81%,84%
NS(=O)(=O)c1ccc(Nc2ncc(-c3ccccc3)o2)cc1 [GW572399X],100%,89%,100%,83%,100%,100%,80%,95%,100%,100%,100%,96%,80%,100%,100%,100%,78%,94%,100%,100%
Cl.O=C(Nc1ccc(Oc2ccc3[nH]c(NC(=O)c4ccco4)nc3c2)cc1)Nc1cc(C(F)(F)F)ccc1F [GW683134A],100%,70%,73%,100%,98%,87%,13%,32%,100%,100%,98%,95%,95%,100%,100%,100%,59%,85%,79%,100%
COc1cc(N2CCN(C(C)C)CC2)ccc1Nc1nc(Nc2ccc(F)cc2C(=O)NC[C@@H](O)CO)c2cc[nH]c2n1 [GSK1392956A],81%,99%,100%,88%,97%,100%,90%,94%,100%,100%,100%,100%,88%,60%,40%,75%,73%,69%,64%,87%
Nc1ncnc2occ(-c3ccc(NC(=O)Nc4cc(C(F)(F)F)ccc4F)cc3)c12 [GW770249X],100%,83%,100%,100%,97%,41%,7%,28%,100%,100%,88%,87%,98%,94%,93%,94%,77%,100%,100%,100%
CN(C)c1cc2c(Nc3ccc4c(cnn4Cc4ccccc4)c3)ncnc2cn1 [GW282974X],86%,80%,100%,91%,100%,100%,99%,92%,75%,92%,88%,64%,63%,98%,96%,91%,95%,74%,62%,72%
COc1cccc(-n2ncc3c(N/N=C/c4ccncc4)ncnc32)c1 [GW784752X],66%,45%,51%,0.1%,86%,100%,3.2%,6.5%,100%,18%,61%,100%,77%,99%,100%,100%,99%,89%,82%,100%
CCn1c(-c2nonc2N)nc2c(C#CC(C)(C)O)nc(OCCNC)cc21.Cl [GSK949675],75%,96%,89%,89%,100%,100%,100%,100%,100%,100%,91%,100%,71%,100%,100%,100%,100%,100%,100%,100%
O=C(Nc1n[nH]c2nc(-c3ccc(O)cc3)c(Br)cc12)C1CC1 [SB-725317],63%,92%,98%,69%,100%,100%,5.3%,17%,100%,46%,47%,97%,94%,100%,100%,100%,100%,93%,97%,100%
CN1CCN(C(=O)c2ccc(NC(=O)Nc3ccc(N(C)c4ccnc(Nc5ccc(CS(C)(=O)=O)cc5)n4)cc3)cc2)CC1.Cl [GW830263A],2.4%,87%,32%,1.1%,56%,59%,85%,89%,95%,100%,100%,50%,46%,85%,98%,88%,100%,86%,86%,69%
NS(=O)(=O)c1ccc(N/N=C2\C(=O)Nc3ccc(C(=O)NCCc4c[nH]cn4)cc32)cc1 [GW300660X],100%,100%,100%,95%,87%,100%,86%,100%,100%,100%,89%,100%,54%,85%,100%,100%,100%,100%,100%,100%
COc1ccc2c(-c3ccnc(Nc4cccc(OC(F)(F)F)c4)n3)cnn2n1 [GW810372X],58%,100%,100%,100%,100%,90%,92%,100%,100%,100%,77%,84%,86%,100%,100%,100%,100%,100%,100%,100%
C[C@@H](Oc1cc(-n2cnc3ccc(OC4CCN(C)CC4)cc32)sc1C(N)=O)c1ccccc1Cl [GSK579289A],19%,94%,72%,67%,78%,98%,82%,95%,77%,64%,56%,92%,88%,100%,61%,81%,55%,74%,80%,52%
